A short description of assay [1]: NCI Yeast Anticancer Drug Screen. Data for the rad50 strain (AID 155).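 Note: 0% = growth of vehicle-only cultures of the same strain.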 The following applies: S. cerevisiae rad50 strain growth inhibition, hits give high values. In short, it runs like this:
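Relative growth inhibition (compound vs vehicle) was measured in yeast with a defined repair-gene alteration.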

Assay [2] in a line: NCI Yeast Anticancer Drug Screen. Data for the mec2-1 strain (AID 157). The following applies: S. cerevisiae mec2-1 strain, hits give high values. In short, it runs like this:
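Compounds were applied to mec2-1 yeast cells. Their growth was then compared with that of vehicle-treated cultures to give growth inhibition.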

Assay [3] in a line: NCI Yeast Anticancer Drug Screen. Data for the sgs1 mgt1 strain (AID 161).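 Note: 0% = growth of cultures given vehicle only.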 The following applies: S. cerevisiae sgs1 mgt1 strain, hits give high values. In short, it runs like this: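 This yeast growth screen uses a strain with defined DNA-repair lesions; compound-treated growth is compared with vehicle-treated growth.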
Assay [4] is described as follows: NCI Yeast Anticancer Drug Screen. Data for the cln2 rad14 strain (AID 165).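 Note: 0% = growth equal to vehicle treated cultures.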 The following applies: S. cerevisiae cln2 rad14 strain, hits give high values. In short, it runs like this: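 Strain: cln2 rad14 yeast, altered in cell cycle control and DNA damage repair. Read-out: growth inhibition vs vehicle.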
A short description of assay [5]: NCI Yeast Anticancer Drug Screen. Data for the bub3 strain (AID 167). The following applies: S. cerevisiae bub3 mutant strain, hits give high values. In a few lines: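 Screening used yeast with an engineered genetic alteration affecting cell cycle control. Compound-exposed cultures were compared with vehicle cultures, and reduced growth was taken as inhibition.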

A short description of assay [6]: NCI Yeast Anticancer Drug Screen. Data for the mlh1 rad18 strain (AID 175). The following applies: S. cerevisiae mlh1 rad18 strain growth inhibition, hits give high values. In short, it runs like this:
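A repair-deficient yeast strain is exposed to test compound, and growth is scored relative to vehicle-treated controls.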

[7] abbreviates: at 5.0 µM (retest, dose inferred, filed as 0.5).
Setting [8] is: at 50.0 µM (retest, dose inferred, filed as 5.0).

Compounds without any hit were thinned out: in the full panel of roughly 79,000, 15% have a hit. A number with no mark means an inactive call. Active and inactive are the calls of the source. Cut-off read from the data, not from the text of the source: active = growth inhibition above about 70%; inactive = the rest.

Turning to `CCc1cccc(C)c1N1C(=O)C(=O)C(c2nc3ccccc3o2)/C(=N\NS(=O)(=O)c2ccc(C)cc2)C1=O` (stereo not given), the growth inhibition in assay [1] (setting [7]) was 7%; in assay [1] (setting [8]), 0%; in assay [1] (at 50.0 µM) it was -6.6%; in assay [2] (setting [7]), 15%; in assay [2] (setting [8]), 34%; in assay [2] (at 50.0 µM), 14.2%. In addition, the growth inhibition in assay [3] (setting [7]) is 6%; in assay [3] (setting [8]) it was 2%; in assay [3] (at 50.0 µM), 4.4%; in assay [4] (setting [7]), 8%; in assay [4] (setting [8]) it was -2%; in assay [4] (at 50.0 µM), 36%. The growth inhibition in assay [5] (setting [7]) was 8%; in assay [5] (setting [8]) it was 14%; in assay [5] (at 50.0 µM), 6.6%; in assay [6] (setting [7]), 5%; in assay [6] (setting [8]), 15%; in assay [6] (at 50.0 µM), 0.25%.
As to `CCCCCCCCCCCCCCCC[N+](C)(C)CCCCCC(=O)OC`, the growth inhibition in assay [1] (setting [7]) was 99% (active); in assay [1] (setting [8]), 99% (active); in assay [1] (at 50.0 µM), 98.9% (active); in assay [2] (setting [7]), 100% (active); in assay [2] (setting [8]), 100% (active); in assay [2] (at 50.0 µM), 99.1% (active). Also, the growth inhibition in assay [3] (setting [7]) was 100% (active); in assay [3] (setting [8]) it was 100% (active); in assay [3] (at 50.0 µM) it was 99% (active); in assay [4] (setting [7]) it was 99% (active); in assay [4] (setting [8]), 99% (active); in assay [4] (at 50.0 µM) it was 97.4% (active). Moreover, the growth inhibition in assay [5] (setting [7]) was 100% (active); in assay [5] (setting [8]), 100% (active); in assay [5] (at 50.0 µM), 98.5% (active); in assay [6] (setting [7]), 100% (active); in assay [6] (setting [8]), 100% (active); in assay [6] (at 50.0 µM), 98.7% (active).
Take `NC1NCCC(=O)N1CCc1c[nH]c2ccccc12` (stereo not given): the growth inhibition in assay [1] (setting [7]) was -18%; in assay [1] (setting [8]), 99% (active); in assay [1] (at 50.0 µM), 65.9%; in assay [2] (setting [7]), 7%; in assay [2] (setting [8]), 100% (active); in assay [2] (at 50.0 µM), 54.9%. Also, the growth inhibition was -22% in assay [3] (setting [7]); 99% (active) in assay [3] (setting [8]); 54.4% in assay [3] (at 50.0 µM); 31% in assay [4] (setting [7]); 99% (active) in assay [4] (setting [8]); 22.3% in assay [4] (at 50.0 µM). Besides, the growth inhibition in assay [5] (setting [7]) is -26%; in assay [5] (setting [8]) it was 100% (active); in assay [5] (at 50.0 µM), 74.5% (active); in assay [6] (setting [7]), -12%; in assay [6] (setting [8]), 100% (active); in assay [6] (at 50.0 µM) it was 53.6%.
For `CCC1CCCN1CCOC(=O)C(c1ccccc1)C1C=CCC1` (stereo not given), the growth inhibition in assay [1] (setting [7]) was 31%; in assay [1] (setting [8]), 51%; in assay [1] (at 50.0 µM), 52.9%; in assay [2] (setting [7]) it was 23%; in assay [2] (setting [8]), 58%; in assay [2] (at 50.0 µM), 33.9%. The growth inhibition in assay [3] (setting [7]) was 40%; in assay [3] (setting [8]), 74% (active); in assay [3] (at 50.0 µM), 72% (active); in assay [4] (setting [7]), 32%; in assay [4] (setting [8]), 62%; in assay [4] (at 50.0 µM) it was 62.4%. Besides, the growth inhibition was 40% in assay [5] (setting [7]); 60% in assay [5] (setting [8]); 48.6% in assay [5] (at 50.0 µM); 60% in assay [6] (setting [7]); 79% (active) in assay [6] (setting [8]); 63% in assay [6] (at 50.0 µM).
Take `O=C(O)C(Cc1cc(I)c(O)c(I)c1)c1ccccc1` (stereo not given): the growth inhibition in assay [1] (setting [7]) is -14%; in assay [1] (setting [8]), 29%; in assay [1] (at 50.0 µM) it was 60.1%; in assay [2] (setting [7]), -1%; in assay [2] (setting [8]), 34%; in assay [2] (at 50.0 µM), 19.2%. Further, the growth inhibition in assay [3] (setting [7]) is -25%; in assay [3] (setting [8]), 38%; in assay [3] (at 50.0 µM), 16.8%; in assay [4] (setting [7]) it was -5%; in assay [4] (setting [8]), 41%; in assay [4] (at 50.0 µM) it was 32.6%. The growth inhibition in assay [5] (setting [7]) is -4%; in assay [5] (setting [8]), 29%; in assay [5] (at 50.0 µM) it was 21.9%; in assay [6] (setting [7]), 0%; in assay [6] (setting [8]), 45%; in assay [6] (at 50.0 µM), 57.5%.

For the origin of these results see PubChem BioAssay (NCI).
